Assay [1] in a line: qHTS assay to identify small molecule agonists of the sonic hedgehog signaling (Shh) pathway - cell viability counter screen (AID 1259366). Further: nearly all actives have a fitted effect of over 50% in size. In a few lines: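 Viability measured fluorometrically (CellTiter-Fluor, 1hr, 37C) in 3T3 Gli1-Luc reporter cells after 23hr compound exposure within a 24hr incubation at 37C/5% CO2.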
Assay [2] is described as follows: qHTS assay to identify small molecule antagonists of the sonic hedgehog signaling (Shh) pathway - cell viability counter screen (AID 1259367). Further: nearly all actives have a fitted effect of over 55% in size. In a few lines:
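After a 4 hr settling period, 3T3 Gli1-Luc cells were treated with DMSO-dissolved chemicals and conditioned medium, kept 24 hr at 37C in 5% CO2, and assayed for viability by CellTiter-Fluor fluorescence following 1 hr reagent incubation.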
Background: qHTS replaces the single test concentration by a dilution series.

Assay [3] can be described thus: qHTS assay to identify small molecule agonists of the sonic hedgehog signaling (Shh) pathway (AID 1259368; calls by dose curve;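 further: NIH/3T3-derived 3T3Gli1-Luc cells carrying a stable Gli1-driven firefly luciferase reporter; series mostly up to about 92 µM; nearly all actives have a fitted effect of over 15% in size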). In a few lines: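 Luminescent signal was taken as a measure of Gli1-controlled luciferase expression in stably transfected NIH/3T3-derived cells that had been treated for 24 hr with compounds delivered in DMSO.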
Assay [4] is described as follows: qHTS assay to identify small molecule antagonists of the sonic hedgehog signaling (Shh) pathway (AID 1259369; calls by dose curve; further: nearly all actives have a fitted effect of over 45% in size). In a few lines: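 Screening used 3T3Gli1-Luc cells at 2,000 per well, compounds delivered in DMSO, and conditioned medium as agonist stimulus; plates incubated 24hr at 37 C and 5% CO2 before a 30min luciferase step.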
For assay [5], the target named is Estrogen receptor beta (Homo sapiens) (UniProt Q92731). Kind of assay: qHTS assay to identify small molecule agonists of the estrogen receptor beta (ER-beta) signaling pathway (AID 1259377; active means well fitted activation curve with a large enough effect in the signal ratio in the repeat runs, not every such curve was filed as active; the % refers to the signal ratio). In a few lines:
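A UAS-controlled beta-lactamase reporter in ER-beta-UAS-bla HEK293T cells reports receptor activation. Compounds act for 16 hr at 37C in 2% charcoal-stripped serum, and a FRET substrate is read by fluorescence after 2 hours.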

For assay [6] the target is unchanged. Put plainly: qHTS assay to identify small molecule antagonists of the estrogen receptor beta (ER-beta) signaling pathway (AID 1259378; active means well fitted inhibition curve with a large enough effect in the signal ratio in the repeat runs, not every such curve was filed as active; the % refers to the signal ratio). In a few lines: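 ER-beta-UAS-bla HEK293T (GripTite) cells in 2% charcoal-stripped FBS medium were preincubated 6 hr at 37C, dosed with compound, then stimulated with 1 nM E2 (final) for 16 hr; beta-lactamase reporter read by B/G FRET fluorescence after 2 hr substrate loading.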

Assay [7] is described as follows: qHTS assay to identify small molecule agonists of the androgen receptor (AR) signaling pathway in the presence of an antagonist - cell viability counter screen (AID 1259379).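 Further: MDA-kb2 human breast cancer cells carrying an MMTV luciferase reporter; series mostly up to about 92 µM; nearly all actives have a fitted effect of over 25% in size.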 In a few lines: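 In MDA-kb2 cells (human breast carcinoma, MMTV-luciferase), compounds at 15 concentrations plus 3.0uM nilutamide; 16 hr, 37C, 0% CO2; CellTiter-Fluor fluorescence read for viability.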

Assay [8] can be described thus: qHTS assay to identify small molecule agonists of the estrogen receptor beta (ER-beta) signaling pathway - cell viability counter screen (AID 1259380). Further: nearly all actives have a fitted effect of over 30% in size. In a few lines: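 Viability of ER-beta-UAS-bla HEK293T cells was determined by CellTiter-Glo luminescence following 16 hr treatment with test compounds at 37C.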
A short description of assay [9]: qHTS assay to identify small molecule antagonists of the estrogen receptor beta (ER-beta) signaling pathway - cell viability counter screen (AID 1259382). Further: series mostly up to about 92 µM; nearly all actives have a fitted effect of over 55% in size. In a few lines: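 Tox21 10K library tested in qHTS format on ER-beta-bla HEK293T cells stimulated with 1nM E2; 16 hr treatment at 37C. Same-well CellTiter-Glo luminescence served as the cell viability measure.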

Assay [10] concerns the target Estrogen receptor (Homo sapiens) (UniProt P03372). Kind of assay: qHTS assay to identify small molecule agonists of the estrogen receptor alpha (ER-alpha) signaling pathway in the presence of an antagonist (AID 1259383; calls by dose curve; further: top concentration of the series differs between compounds; nearly all actives have a fitted effect of over 15% in size). In a few lines:
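In VM7Luc4E2 cells, 4,000 per well, compounds at 15 concentrations were co-incubated 22hr at 37C with 10.0nM final ICI-182,780. Luminescence from the stably transfected 4×ERE-luciferase reporter was recorded 30min after ONE-Glo addition.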

Assay [11] in a line: qHTS assay to identify small molecule agonists of the estrogen receptor alpha (ER-alpha) signaling pathway in the presence of an antagonist - cell viability counter screen (AID 1259386).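 Further: series mostly up to about 92 µM; cells exposed to compounds for 22 h at 37 °C before the viability read; nearly all actives have a fitted effect of over 30% in size.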 In a few lines: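 Fluorescent CellTiter-Fluor viability signal from VM7Luc4E2 cells, with the reagent added during the final hour of a 22hr compound exposure at 37C in the presence of 10.0nM ICI-182,780.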

Assay [12] deals with Progesterone receptor (Homo sapiens) (UniProt P06401). Put plainly: qHTS assay to identify small molecule agonists of the progesterone receptor (PR) signaling pathway (AID 1346784; calls by dose curve; further: nearly all actives have a fitted effect of over 30% in size). In a few lines:
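Agonist mode, quantitative HTS format in a HEK 293T line expressing a UAS-controlled beta-lactamase reporter; 16 hr compound exposure at 37C in 2% charcoal-stripped FBS, then LiveBLAzer B/G FRET fluorescence.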

For assay [13] the target is unchanged. Kind of assay: qHTS assay to identify small molecule antagonists of the progesterone receptor (PR) signaling pathway (AID 1346795; active means well fitted inhibition curve with a large enough effect in the signal ratio in the repeat runs, not every such curve was filed as active; the % refers to the signal ratio; further: potency means the concentration at half of the fitted maximal effect). In a few lines:
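HEK293T PR-UAS-bla reporter cells in charcoal-stripped serum (2%) received compound after a 6 hr settling period, followed by R5020 agonist at 1 nM final; 16 hr incubation preceded the FRET substrate step and fluorescence measurement.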

Assay [14] can be described thus: qHTS assay to identify small molecule antagonists of the progesterone receptor (PR) signaling pathway - cell viability counter screen (AID 1346798). Further: series mostly up to about 92 µM; nearly all actives have a fitted effect of over 50% in size. In a few lines:
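Same-well multiplex: after 16 hr at 37C with compound and R5020 stimulation, HEK293T cells carrying a UAS-bla reporter received LiveBLAzer substrate (2 hr RT), then CellTiter-Glo (30 min RT) for luminescent viability.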

Assay [15] is described as follows: qHTS assay to identify small molecule agonists of the progesterone receptor (PR) signaling pathway - cell viability counter screen (AID 1346799; calls by dose curve; further: nearly all actives have a fitted effect of over 45% in size). In a few lines:
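Counter screen for cytotoxicity: compound-treated PR-UAS-bla HEK293T cells (16 hr, 37C, 5% CO2) were assayed with CellTiter-Glo, luminescence measured after 30 min at room temperature.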

A short description of assay [16]: qHTS assay to identify small molecule antagonists of the TGF-beta/Smad signaling pathway - cell viability counter screen (AID 1346824). Further: nearly all actives have a fitted effect of over 50% in size. In a few lines: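 SBE-bla HEK 293T cells were plated overnight at 37 C, then given compounds in DMSO plus TGF-beta1 (added as 0.25 ng/mL solution) for 5 hr. After the bla read, CellTiter-Glo was added to the same wells and luminescence read after 30 min at room temperature.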

The nature of assay [17]: qHTS assay to identify small molecule agonists of the TGF-beta/Smad signaling pathway - cell viability counter screen (AID 1346829). Further: top concentration of the series differs between compounds; nearly all actives have a fitted effect of over 45% in size. In a few lines:
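Luminescence from CellTiter-Glo, read after a 30 min room-temperature incubation, gives cell viability of SBE-bla HEK 293T cells treated 5 hr with compounds at 37 C.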

The target of assay [18] is Thyrotropin receptor (Homo sapiens) (UniProt P16473). Put plainly: qHTS assay to identify small molecule antagonists of the thyroid stimulating hormone receptor (TSHR) signaling pathway (AID 1259385; calls by dose curve; further: nearly all actives have a fitted effect of over 20% in size). In a few lines:
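TSHR-HEK293 cells were plated and held 18 h at 37C/5% CO2, then given compound plus Ro20-1724 and stimulated with TSH at 1.5 ng/mL final. After 30 min at room temperature, cAMP was detected with cAMP-d2/anti-cAMP-cryptate (1 h) by fluorescence.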

Assay [19] is described as follows: qHTS assay to identify small molecule agonists or antagonists of the thyroid stimulating hormone receptor (TSHR) signaling pathway - wild type cell line counter screen (AID 1259384; calls by dose curve). In a few lines: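 Wild-type HEK293 cells were plated 18 h at 37 C/5% CO2, pin-dosed with compound plus Ro20-1724 medium, held 30 min at room temperature, then given cAMP-d2 and anti-cAMP-cryptate; fluorescence was read after 1 h. Fifteen concentrations, triplicate.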

A number with no mark means an inactive call. Inconclusive results are not listed. The source made the active and inactive calls. Unless noted, the call rests on the fitted dose curve; in most records, active means well fitted curve in the direction sought with a large enough effect in the repeat runs; inconclusive means weak or mixed curves; inactive means no such curve, though single readings can be large; an effect the other way counts as inactive or inconclusive.

Data on eight compounds can be found in PubChem BioAssay (Tox21).

Progesterone receptor (Homo sapiens), sequence (P06401 whole entry, looked up): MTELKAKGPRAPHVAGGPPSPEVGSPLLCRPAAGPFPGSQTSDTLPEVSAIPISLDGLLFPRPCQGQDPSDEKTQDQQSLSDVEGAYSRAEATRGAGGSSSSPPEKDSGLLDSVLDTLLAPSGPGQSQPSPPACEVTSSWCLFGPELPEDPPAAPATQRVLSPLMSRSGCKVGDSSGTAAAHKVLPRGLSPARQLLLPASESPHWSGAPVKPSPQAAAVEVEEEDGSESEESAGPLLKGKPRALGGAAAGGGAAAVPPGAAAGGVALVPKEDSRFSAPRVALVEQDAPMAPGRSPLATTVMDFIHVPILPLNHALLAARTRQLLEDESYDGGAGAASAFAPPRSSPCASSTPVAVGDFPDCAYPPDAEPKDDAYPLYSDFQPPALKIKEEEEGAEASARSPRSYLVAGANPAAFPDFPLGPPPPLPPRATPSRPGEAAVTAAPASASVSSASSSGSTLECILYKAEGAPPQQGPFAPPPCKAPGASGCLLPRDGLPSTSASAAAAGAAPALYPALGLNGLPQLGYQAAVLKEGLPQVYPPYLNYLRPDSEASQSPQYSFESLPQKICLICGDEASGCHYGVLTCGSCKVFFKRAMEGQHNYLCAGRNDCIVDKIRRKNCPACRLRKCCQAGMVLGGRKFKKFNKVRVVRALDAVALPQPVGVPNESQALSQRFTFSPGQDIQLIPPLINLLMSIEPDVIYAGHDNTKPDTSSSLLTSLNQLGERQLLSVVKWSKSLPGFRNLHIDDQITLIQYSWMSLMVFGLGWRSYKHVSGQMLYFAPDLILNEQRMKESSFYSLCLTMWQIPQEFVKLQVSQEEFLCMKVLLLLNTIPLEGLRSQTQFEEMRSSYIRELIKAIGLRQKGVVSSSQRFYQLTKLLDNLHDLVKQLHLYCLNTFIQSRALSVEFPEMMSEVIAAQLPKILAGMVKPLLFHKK
Estrogen receptor (Homo sapiens), sequence (P03372 whole entry, looked up): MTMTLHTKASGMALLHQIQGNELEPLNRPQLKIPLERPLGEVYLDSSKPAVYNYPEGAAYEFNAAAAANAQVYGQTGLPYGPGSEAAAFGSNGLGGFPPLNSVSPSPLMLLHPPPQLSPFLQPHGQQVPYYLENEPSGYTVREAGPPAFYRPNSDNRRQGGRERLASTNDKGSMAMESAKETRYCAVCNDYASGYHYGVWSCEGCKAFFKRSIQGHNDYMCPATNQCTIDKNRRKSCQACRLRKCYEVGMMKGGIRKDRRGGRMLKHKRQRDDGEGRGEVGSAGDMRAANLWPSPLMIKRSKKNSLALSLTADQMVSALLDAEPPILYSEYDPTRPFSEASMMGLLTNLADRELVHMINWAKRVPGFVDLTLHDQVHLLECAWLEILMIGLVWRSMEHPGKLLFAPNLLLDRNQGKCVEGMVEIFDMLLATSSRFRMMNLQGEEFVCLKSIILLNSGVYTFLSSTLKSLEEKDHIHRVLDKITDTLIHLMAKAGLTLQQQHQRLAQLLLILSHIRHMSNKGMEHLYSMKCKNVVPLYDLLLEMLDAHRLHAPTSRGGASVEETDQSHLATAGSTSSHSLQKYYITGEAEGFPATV
Thyrotropin receptor (Homo sapiens), sequence (P16473 whole entry, looked up): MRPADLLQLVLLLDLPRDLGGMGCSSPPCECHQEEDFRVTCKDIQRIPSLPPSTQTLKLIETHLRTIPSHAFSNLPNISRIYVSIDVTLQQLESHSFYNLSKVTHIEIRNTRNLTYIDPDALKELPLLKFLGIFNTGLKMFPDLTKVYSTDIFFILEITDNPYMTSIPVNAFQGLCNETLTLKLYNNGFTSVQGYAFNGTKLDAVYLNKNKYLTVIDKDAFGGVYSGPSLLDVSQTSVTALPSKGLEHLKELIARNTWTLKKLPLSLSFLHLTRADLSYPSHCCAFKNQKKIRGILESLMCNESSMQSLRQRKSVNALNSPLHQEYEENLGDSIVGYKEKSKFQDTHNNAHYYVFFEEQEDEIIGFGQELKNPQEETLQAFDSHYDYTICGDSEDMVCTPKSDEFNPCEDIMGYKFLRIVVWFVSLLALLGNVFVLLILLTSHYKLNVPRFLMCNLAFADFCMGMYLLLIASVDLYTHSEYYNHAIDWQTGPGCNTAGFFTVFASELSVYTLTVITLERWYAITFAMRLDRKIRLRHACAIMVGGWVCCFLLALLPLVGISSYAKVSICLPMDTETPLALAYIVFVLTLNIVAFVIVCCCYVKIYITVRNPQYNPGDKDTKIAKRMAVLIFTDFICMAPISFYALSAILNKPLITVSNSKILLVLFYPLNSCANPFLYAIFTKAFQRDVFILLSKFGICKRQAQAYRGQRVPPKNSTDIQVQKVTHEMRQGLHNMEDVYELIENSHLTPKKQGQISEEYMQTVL
Estrogen receptor beta (Homo sapiens), sequence (Q92731 whole entry, looked up): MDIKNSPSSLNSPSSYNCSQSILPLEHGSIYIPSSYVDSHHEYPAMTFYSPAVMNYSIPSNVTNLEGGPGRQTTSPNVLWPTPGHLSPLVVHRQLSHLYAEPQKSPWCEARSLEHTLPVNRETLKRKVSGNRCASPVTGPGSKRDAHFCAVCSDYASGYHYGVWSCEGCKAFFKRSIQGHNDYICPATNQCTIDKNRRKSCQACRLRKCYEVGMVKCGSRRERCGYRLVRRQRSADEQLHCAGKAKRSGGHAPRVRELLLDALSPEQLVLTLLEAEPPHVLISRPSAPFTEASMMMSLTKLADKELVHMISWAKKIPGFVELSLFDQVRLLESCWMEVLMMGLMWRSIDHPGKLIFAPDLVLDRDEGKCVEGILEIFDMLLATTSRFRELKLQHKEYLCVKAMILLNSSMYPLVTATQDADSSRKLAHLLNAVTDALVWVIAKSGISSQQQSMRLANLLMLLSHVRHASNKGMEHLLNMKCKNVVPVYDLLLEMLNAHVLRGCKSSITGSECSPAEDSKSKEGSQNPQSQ

On to `CCCCS`, for which the compound was classed as inactive in assay [1], in [2], in assay [3], in assay [6], in assay [7] and in [9]. Further, the outcome in assay [11], in assay [14], in [16] and in assay [17] was inactive. Also, the Potency result in [4], in [5], in [8], in assay [10], in assay [12] and in assay [13] was “inactive” throughout. In [15], the Potency entry is “inactive”.
For the compound `CC(C)(C)C(=O)CCc1ccc(Cl)cc1`, the compound was called inactive in assay [1], in assay [2], in [3], in [6], in assay [7] and in assay [18]. Also, the outcome in [11], in assay [16] and in assay [17] was inactive. Also, the Potency result in [4], in [5], in assay [8], in assay [10], in assay [12] and in assay [13] was “inactive” throughout.
As for `O=CN1CCCCC1`, the call in assay [1], in assay [2], in assay [3], in assay [6], in assay [7] and in assay [19] was inactive. The compound was called inactive in assay [18], in assay [11], in [14], in assay [16] and in assay [17]. Moreover, the Potency result in [4], in assay [5], in [8], in assay [10], in [12] and in [13] was “inactive” each time. The Potency entry in assay [15] is “inactive”.
As to `COc1cc(OC)cc(OC)c1`, the outcome in assay [1], in assay [2], in [3], in assay [6], in assay [7] and in assay [9] was inactive. The result in assay [11], in assay [14] and in assay [16] was inactive. Also, the Potency result in assay [4], in [5], in [8], in assay [10], in [12] and in assay [13] was “inactive” each time. The Potency result in assay [15] is “inactive”.
`C=C(C)C(=O)OCCCC`: the outcome in assay [1], in assay [2], in assay [3], in [6], in assay [7] and in [9] was inactive. Moreover, the compound was called inactive in [19], in [18], in assay [11], in [14] and in [17]. Moreover, the Potency result in assay [4], in assay [5], in [8], in assay [12], in assay [13] and in assay [15] was “inactive” throughout.
As for `COc1ccc2cc(CCC(C)=O)ccc2c1`, the result in assay [1], in [2], in [3], in assay [6], in assay [7] and in assay [9] was inactive. Also, the call in [19], in [18], in [11], in [14], in assay [16] and in assay [17] was inactive. Moreover, the Potency result in assay [4], in [5], in [8] and in assay [12] was “inactive” in each case. Moreover, the Potency in assay [13] was 13.3 µM (active).
As to `O=C(O)COc1ccc2ccccc2c1`, the outcome in [1], in assay [2], in [3], in [6], in [7] and in assay [9] was inactive. The outcome in [11], in assay [14], in assay [16] and in [17] was inactive. Moreover, the Potency result in assay [4], in assay [5], in assay [8], in assay [10], in assay [12] and in assay [13] was “inactive” throughout.
Consider `CCCCCC(CC)OC(=O)CCCOc1ccc(Cl)cc1Cl` (centres undefined), for which the outcome in [1], in assay [2], in assay [3], in assay [6], in assay [7] and in [9] was inactive. Also, the outcome in assay [19], in assay [18], in [11], in assay [14], in [16] and in assay [17] was inactive. Further, the Potency result in assay [4], in [5], in assay [8], in assay [12], in assay [13] and in assay [15] was “inactive” throughout.
